Molecules are shown by their SMILES. Compounds without any hit were thinned out: in the full panel of roughly 83,000, 20% have a hit.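 48-hour exposure, single concentration, 96-well plates; percent growth endpoint where 0 means no net growth. Active: below 10.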 A number with no mark means an inactive call. Active and inactive are the calls of the source.

This assay concerns HL-60(TB) leukemia. In words: NCI-60 one-dose screen, 48 h (100 = growth as untreated, 0 = no growth, -100 = all killed). To be noted: 10 µM unless noted.
In the case of `N#C/C(=C\c1ccc([N+](=O)[O-])s1)c1nc2cc(Br)ccc2s1`, the growth is 17.7%.

Take `CC(=O)N1N=C(c2ccc(Nc3nc(Nc4ccc(F)cc4)nc(Nc4ccc(Cl)cc4)n3)cc2)CC1c1ccc(Cl)cc1` (stereo not given): the growth is 166%.

Consider `COc1cc(C2C3=C(COC3=O)N(CCO)c3cc4c(cc32)OCCO4)cc(OC)c1O` (stereo not given), for which the growth is -9% (active).

For the molecule `O=C(CN1CCOCC1)Nc1ccc(Cn2nnc3c2C(=O)c2nnn(Cc4ccc(NC(=O)CN5CCOCC5)cc4)c2C3=O)cc1`, the growth was -39.1% (active).

For the molecule `COc1ccc(COC(=O)CC(C)C)cc1`, the growth is 99.7%.

For the molecule `Cn1cc(-c2csc(-c3cn(CCCN4CCOCC4)c4ccccc34)n2)c2cccnc21`, the growth was 70.9%.

On to `COc1ccc(-c2cc(-c3cn(-c4cccc(Cl)c4)nc3-c3ccc(OC)cc3)on2)cc1`, for which the growth was 93.6%.

On to `O=C(CCl)N1c2cccc3cccc(c23)N(C(=O)CCl)C1c1cn(-c2ccccc2)nc1-c1cccc([N+](=O)[O-])c1`, for which the growth was 27.7%.

Regarding `COc1c(Cl)c2c(c(OC)c1OC)-c1ccc(SC)c(=O)cc1[C@@H](NC(=O)OCC(F)(F)F)CC2`, the growth is -35.4% (active).

Take `S=C(N/N=C/c1cc(Cl)cc(Cl)c1)NC12CC3CC(CC(C3)C1)C2`: the growth was 104%.

For `O=C(/C=C/C12c3ccccc3C(c3ccccc31)C1C(=O)NC(=O)C12)c1ccccn1` (stereo not given), the growth is -11.5% (active).

Regarding `N/C(=N\c1nc2ccccc2s1)NC(=O)Nc1cccc2ccccc12`, the growth was -26.8% (active).

Take `Clc1ccc2c(c1)N(C1CCCN(Cc3ccccc3)C1)c1ccccc1S2` (stereo not given): the growth is 28.5%.

Regarding `COc1ccc(S(=O)(=O)NCCCNc2nccc(-c3c(-c4ccc(F)cc4)nc4sccn34)n2)cc1`, the growth was 70.4%.

With `CNC(=O)c1cc(Oc2ccc3nc(NC(=O)c4cc(C(F)(F)F)cc(C(F)(F)F)c4)sc3c2)ccn1`, the growth is -12.8% (active).

For the molecule `Cc1n(Cc2ccc3ccccc3c2)cc[n+]1Cc1ccc2ccccc2c1`, the growth was -38.1% (active).

For `CC(=O)c1cc2c(N)c(C(=O)Nc3cccc(Cl)c3)sc2nc1C`, the growth is 48.9%.

As for `Cc1nc(N=C(N)N)nc2ccc3ccccc3c12`, the growth was 22.6%.

As to `C=C[C@@H]1C[C@@H]2Cc3ccccc3N1O2`, the growth is -12.8% (active).

Regarding `COc1cc2ncnc(Nc3ccc(Oc4ccnc(C)c4)c(C)c3)c2cc1NC(=O)CC1CCSS1` (stereo not given), the growth is -45.8% (active).

Regarding `O=C1NC(=S)NC(=O)C1CC(=O)n1c(-c2ccccc2)nc2ccccc21`, the growth was 104%.

Consider `Nc1ccc(Oc2c(F)c(F)c(Oc3ccc(N)cc3)c(F)c2F)cc1`, for which the growth was 76.9%.

With `Nc1ccc(/C=N/Nc2ccnc3c(O)cccc23)c2cccnc12`, the growth was 17.9%.

With `ClCC1(Cn2cnc3c(Cl)nc(Cl)nc32)COC1`, the growth was 91.6%.

On to `CNCCNc1nc2ccccc2c2c(=O)c3cc(OC)ccc3sc12`, for which the growth was -52.9% (active).

Consider `CCOC(=O)/C(C#N)=C1/C(=O)Nc2ccccc21`, for which the growth was 149%.

`NNC(=O)CSc1nc2scc(-c3ccccc3)c2c(=O)n1-c1ccccc1`: the growth is 84%.

Regarding `Cc1cc(C)c(-c2cc(O)c(-c3c(C)cc(C)cc3C)cc2O)c(C)c1`, the growth is -24.4% (active).

`O=C(COc1ccc(-c2nc3ccccc3[nH]2)cc1)N=Nc1c(O)[nH]c2ccccc12`: the growth was 103%.

Consider `Cc1ccc2c(-n3nc(C#N)c(C#N)c3N)cc(=O)[nH]c2c1`, for which the growth was 109%.

As to `CCOC(C=O)OCC`, the growth is 104%.

For the molecule `CC(=O)O[C@@H]1CC2C(C)(C)CCCC2(C)C2=C1C(=O)C(C(C)C)=CC2=O` (stereo not given in full), the growth was 1.18% (active).

As to `CC(C)N1CC(=O)N2CSCC2C1=O` (stereo not given), the growth was 102%.

In the case of `COC(=O)c1c2c(c[n+]([O-])c1C)C(=O)C(NCc1ccccc1)=CC2=O`, the growth was -34.5% (active).

For `C1CCN(c2nc(N3CCCCC3)nc(N3CCOCC3)n2)CC1`, the growth was 112%.

Turning to `COc1ccc(C(=O)c2cc3c(N)c(C(=O)Nc4cccc(OC)c4)sc3nc2C)cc1`, the growth was -44.5% (active).

On to `CCOC(=O)C1=C(C)NC(=O)NC1c1ccc(OCC(=O)N/N=C/c2ccc(Cl)cc2)cc1` (stereo not given), for which the growth was 98.3%.

On to `CCOC(=O)C1(C(=O)OCC)N=C(c2ccccc2)C=C1c1ccccc1`, for which the growth is 87.2%.

On to `O=C(/C(=C\c1ccc([N+](=O)[O-])cc1)S(=O)Cc1ccc(F)cc1)c1ccc(F)cc1` (stereo not given), for which the growth was 5.72% (active).

`N#C/C(=C/C=C/c1ccccc1)S(=O)c1ccccc1` (stereo not given): the growth was -16.5% (active).

Source of the values: PubChem BioAssay (NCI).
